AMA1-RON2 inh – inhibitors of Plasmodium falciparum AMA1-RON2 interaction. AlphaScreen AMA1-biotinylated RON2 peptide binding. Potency, µM (doses to about 58.2 µM), actives largely listed as inhibitors. hit rate 0.2% among 360,000. AID 720542; also: nearly all actives have a fitted effect of over 45% in size
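AMA1 (3D7) with his tag at 25 nM final met compounds first, then biotinylated RON2 peptide at 25 nM; detection used donor plus acceptor beads, 10 µg/mL apiece, read by AlphaScreen after 30 min at room temperature.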
FBPA Giardia inh – inhibitors of Giardia lamblia fructose-1,6-bisphosphate aldolase; purified Giardia FBPA; Potency, µM (series often up to 59.6 µM), usual class: inhibitors; A8B2U2; hit rate 0.71% among 290,000; also: nearly all actives have a fitted effect of over 55% in size
Target sequence (A8B2U2 whole entry, looked up): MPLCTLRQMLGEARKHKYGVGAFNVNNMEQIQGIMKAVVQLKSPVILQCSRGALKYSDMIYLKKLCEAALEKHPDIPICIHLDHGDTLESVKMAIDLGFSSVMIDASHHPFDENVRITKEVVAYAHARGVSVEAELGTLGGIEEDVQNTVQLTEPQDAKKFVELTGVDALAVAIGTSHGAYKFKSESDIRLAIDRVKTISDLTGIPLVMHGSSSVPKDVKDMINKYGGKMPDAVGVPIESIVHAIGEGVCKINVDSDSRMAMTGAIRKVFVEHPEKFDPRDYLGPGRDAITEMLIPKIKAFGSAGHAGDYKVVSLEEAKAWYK
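Giardia FBPA (40 nM reagent) was preincubated 10 min at RT with compound (up to 57.5 uM final), then substrate plus GAPDH/TPI/NAD/arsenate coupling system with diaphorase/resazurin was added; resorufin fluorescence (525/598 nm) was read after 20 min.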
AmpC inh no detg – AmpC beta-lactamase inhibition without detergent. P00811. AmpC nitrocefin hydrolysis, absorbance 480 nm, 0.0001% Triton. Potency, µM (doses to about 57.1 µM), actives largely listed as inhibitors. hit rate 0.52% among 330,000; also: nearly all actives have a fitted effect of over 20% in size
Target sequence (P00811 whole entry, looked up): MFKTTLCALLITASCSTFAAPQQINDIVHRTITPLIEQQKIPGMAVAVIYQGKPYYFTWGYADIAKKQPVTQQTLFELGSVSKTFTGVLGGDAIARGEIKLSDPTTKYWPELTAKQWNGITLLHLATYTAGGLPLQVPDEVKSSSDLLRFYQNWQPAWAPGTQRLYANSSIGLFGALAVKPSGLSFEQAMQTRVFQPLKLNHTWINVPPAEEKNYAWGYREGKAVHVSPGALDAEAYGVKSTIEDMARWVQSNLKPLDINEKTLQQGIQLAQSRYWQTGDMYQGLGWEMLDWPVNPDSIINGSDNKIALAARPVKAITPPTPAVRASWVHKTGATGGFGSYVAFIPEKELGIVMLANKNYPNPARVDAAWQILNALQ
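20 mM phosphate pH 7.0 + 0.01% (detergent screen) or 0.0001% Triton X-100; 5.3 nM AmpC reagent; cpd preinc 15 min RT; nitrocefin (800 uM stock) to start; A480 q20 s × 4 min; Activity was normalised to no-enzyme and no-compound control wells.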
AmpC detergent – AmpC beta-lactamase inhibition with detergent present. P00811. AmpC hydrolysis of nitrocefin, absorbance 480 nm, 0.01% Triton. Potency, µM (doses to about 114 µM), hits mostly inhibitors. hit rate 0.041% among 370,000; also: nearly all actives have a fitted effect of over 25% in size
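AmpC (5.3 nM in the dispensed reagent) in 20 mM phosphate pH 7.0 with 0.01% (detergent screen) or 0.0001% Triton X-100 was preincubated with compounds for 15 min at room temperature. Nitrocefin was then added from an 800 uM solution, and hydrolysis was followed at 480 nm.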
Each line names hits and unclear results; the compound was inactive in the other large screens. Compounds with a hit are over-represented: about 1.1% of the library has one in this group of screens. Calls follow the shape of the dose curve; as a rule, active = well fitted curve in the direction sought with a large enough effect; inconclusive = small, poorly fitted or top-dose-only effect, or another doubt; inactive = no such curve, though single readings can be large; an effect the other way counts as inactive or inconclusive.

COc1cc(O)c(C(CCN2CCCC2)c2ccc3c(c2)OCO3)c(OC)c1 (centres undefined)	none
CCOc1cc(OCC)cc(C(=O)N2CCC[C@H]2C(=O)N2CCC[C@H]2C(=O)NCc2ccccn2)c1	none (no result: FBPA Giardia inh, AmpC inh no detg, AmpC detergent)
O=C(O)c1c(Cl)c(Cl)c(Cl)c(Cl)c1-c1c2cc(I)c(=O)c(I)c-2oc2c(I)c(O)c(I)cc12	none (no result: AMA1-RON2 inh, AmpC inh no detg, AmpC detergent)
O=C(OCC(=O)N1CCCCCC1)c1cc(S(=O)(=O)N2CCOCC2)ccc1F	none (no result: FBPA Giardia inh, AmpC inh no detg, AmpC detergent)
CC1(C(=O)NCc2ccc(F)c(F)c2)Cc2c(-c3cccc(C(F)(F)F)c3)ccnc2O1 (centres undefined)	none (no result: FBPA Giardia inh, AmpC inh no detg, AmpC detergent)
Cc1nn(-c2ccccc2)c(N)c1N=Nc1ccc2ccccc2c1	AMA1-RON2 inh 22µM
COc1ccc(C)cc1NCc1ccc(OC)c(C)c1OC	AMA1-RON2 inh 28.2µM, FBPA Giardia inh inconclusive
CCN(CC)CCC(c1ccc(N(C)C)cc1)c1c(OC)cc(OC)c2c(-c3ccccc3)cc(=O)oc12 (centres undefined)	AMA1-RON2 inh 18µM
CCCCn1c(=O)nc2n(-c3ccc(F)cc3)c3ccccc3cc-2c1=O	none (no result: AMA1-RON2 inh, FBPA Giardia inh, AmpC inh no detg)
CCOc1ccc(S(=O)(=O)Nc2cc3c(C(=O)OC)c(COC)oc3c3ccccc23)cc1	none (no result: AMA1-RON2 inh, FBPA Giardia inh, AmpC inh no detg)
O=C(O)CSc1cc(NS(=O)(=O)c2cccc([N+](=O)[O-])c2)c2ccccc2c1O	FBPA Giardia inh 2.5µM
CCCOc1cccc(-c2cc(C(=O)N/N=C/c3ccccn3)c3ccccc3n2)c1	AmpC detergent inconclusive (no result: FBPA Giardia inh)
CCCC(=O)N1CCCC(c2cc(C(=O)NCc3cccnc3)no2)C1 (centres undefined)	none (no result: FBPA Giardia inh, AmpC inh no detg, AmpC detergent)
O=C(Nc1ccc2nsnc2c1)N1CCCCCC1	none
COc1cc(OC)c2ccc(=O)oc2c1C(CCN1CCN(c2ccccc2)CC1)c1ccc(N(C)C)cc1 (centres undefined)	AMA1-RON2 inh 25µM
O=C(Nc1ccc(S(=O)(=O)N2CCCC2)cc1)c1cccc(OC(F)F)c1	AmpC inh no detg 31.6µM (no result: FBPA Giardia inh)
Cc1cc(C(=O)CSc2nncs2)c(C)n1Cc1ccco1	AMA1-RON2 inh 22µM
N#CCCN(Cc1cccnc1)C(=S)NC(=O)c1ccccc1	none (no result: FBPA Giardia inh, AmpC detergent)
C=CCN1C(=O)N/C(=C/c2ccc(C)o2)C1=O	FBPA Giardia inh 15.8µM
Cc1ccc(CNc2ccc(O)cc2)cc1	FBPA Giardia inh 3.5µM
O=C(Nc1cccc(S(=O)(=O)N2CCCCC2)c1)c1ccc(S(=O)(=O)C(F)F)cc1	AmpC inh no detg 22.4µM
Cc1cc(C(=O)CSc2nc3ccccc3[nH]2)c(C)n1Cc1ccco1	none
COC(=O)C1=C(C)N(Cc2ccc(C)cc2)C(=O)/C1=C\c1cc(OC)c(OC)c(OC)c1	AMA1-RON2 inh 35µM
Clc1cccc(N2CCN(c3c4c(nc5nncn35)CCC4)CC2)c1	none (no result: AMA1-RON2 inh, FBPA Giardia inh, AmpC inh no detg)
Cc1ccc(NC(=O)c2cc(S(=O)(=O)N3CCCCC3)c[nH]2)cc1C	AmpC inh no detg 7.08µM, AmpC detergent inconclusive
COc1ccc(-c2nc(C)c(CCNC(=O)C(=O)Nc3cccc(F)c3)s2)cc1OC	none (no result: AMA1-RON2 inh, FBPA Giardia inh, AmpC inh no detg)
c1cnc2c(c1)ccc1cccnc12	FBPA Giardia inh 19.9µM, AmpC detergent inconclusive
COc1ccc(-c2ccc(C(=O)NCc3ccc(N4CCN(C)CC4)cc3)c3occc23)c(C)c1	AMA1-RON2 inh 15.8µM (no result: FBPA Giardia inh, AmpC inh no detg, AmpC detergent)
CC1CCN(S(=O)(=O)c2ccc(NC(=O)CSc3nnnn3C)cc2)CC1	AmpC inh no detg 0.16µM
COc1cc(OC)c2c(-c3ccccc3)cc(=O)oc2c1C(CC(=O)N1CCOCC1)c1ccc(N(C)C)cc1 (centres undefined)	AMA1-RON2 inh inconclusive
Cc1ccc(S(=O)(=O)CC(=O)N2CCN(c3nc4c(F)cccc4s3)CC2)cc1	none (no result: AMA1-RON2 inh, FBPA Giardia inh, AmpC inh no detg)
O=C(Nc1ccc(S(=O)(=O)N2CCOCC2)cc1)c1ccc(Cl)c([N+](=O)[O-])c1	none (no result: FBPA Giardia inh, AmpC inh no detg, AmpC detergent)
CC(C)c1ccc(C(=O)Nc2cc(-c3ccccc3F)nn2-c2ccccc2)cc1	none (no result: AMA1-RON2 inh, FBPA Giardia inh, AmpC inh no detg)
CCOCCc1nn2c(=O)cc(CSCC(=O)Nc3ccccc3)nc2s1	none (no result: FBPA Giardia inh)
O=Cc1c[nH]c2ccc(S(=O)(=O)N3CCCCC3)cc12	none (no result: FBPA Giardia inh, AmpC inh no detg, AmpC detergent)
O=C(COc1ccccc1)Nc1nnc(-c2ccc3c(c2)CCCC3)o1	AmpC inh no detg 10µM, AmpC detergent inconclusive
CCCCCc1cc(=O)oc2c(C(CCN3CCN(c4ccccc4)CC3)c3ccc(N(C)C)cc3)c(OC)cc(OC)c12 (centres undefined)	AMA1-RON2 inh 11µM
Cc1oc(-c2ccccc2Cl)nc1CS(=O)CC(=O)NCc1ccccc1Cl (centres undefined)	none (no result: FBPA Giardia inh)
Cc1cc(C(=O)CSc2nn(-c3ccccc3)c(=S)s2)c(C)n1Cc1ccco1	AmpC inh no detg 28µM
Cc1ccc(C)c(S(=O)(=O)Nc2cc(SCC(=O)O)c(O)c3ccccc23)c1	FBPA Giardia inh 2.2µM, AmpC detergent inconclusive
O=C(CSc1nc(C2CC2)nc2ccccc12)N1c2ccccc2Sc2ccccc21	AmpC inh no detg 0.32µM
CSc1cccc(NC(=S)N2CCC(N(C)C(C)C)CC2)c1	none
COc1ccc(C(CCN2CCN(c3ccccc3)CC2)c2c(OC)cc(OC)c3c(-c4ccccc4)cc(=O)oc23)cc1 (centres undefined)	AMA1-RON2 inh inconclusive
Clc1ccc(/C=C/c2nc3ccccc3[nH]2)c(Cl)c1	AmpC inh no detg 11.2µM
CCc1ccc(S(=O)(=O)Nc2ccc(O)c3ccccc23)cc1	AMA1-RON2 inh inconclusive
CC(=O)OCC1=C(C(=O)O)N2C(=O)[C@@H](NC(=O)Cc3cccs3)[C@H]2SC1	FBPA Giardia inh inconclusive, AmpC inh no detg 8.91µM, AmpC detergent 7.08µM
Cc1ccc(C)c(OCCC(=O)OC(C)C(=O)Nc2c(C)n(C)n(-c3ccccc3)c2=O)c1 (centres undefined)	none (no result: FBPA Giardia inh)
COc1cccc(C2CC(c3ccc(F)cc3)Nc3nc(N)nn32)c1 (centres undefined)	AmpC inh no detg 39.8µM
COc1cc(OC)c2c(-c3ccccc3)cc(=O)oc2c1C(CCN1CCCC(C)C1)c1ccc(N(C)C)cc1 (centres undefined)	AMA1-RON2 inh 16µM
CCN(CC)CCNC(=O)C1CCN(S(=O)(=O)N2CCCCC2)CC1	AmpC inh no detg 0.282µM
COc1ccccc1N1CCN(C(=O)c2cc(C3CC3)on2)CC1	AmpC inh no detg 20µM, AmpC detergent inconclusive
O=C(COC(=O)c1cn(-c2ccccc2)nc1-c1ccc(F)cc1)Nc1ncc(Cl)cc1Cl	none
